# Laboratory results published in PubChem BioAssay (EPA / NIEHS).
# The source made the active and inactive calls. The calls were made as follows: active = hit-call score of the fitted dose curve at least 0.9, where 1 is the maximum; inactive = score below 0.9.
# Target: Transcription factor E2F1 (Homo sapiens) (UniProt Q01094)
# Assay: ATG_E2F_CIS: Attagene CIS-FACTORIAL HepG2 Assay for human E2F Transcription Factor 1 (AID 2282935)
# Details: HepG2 Attagene cis-reporter, E2F reporter RNA transcripts; actives raise or lower the signal
# Experimental: ATG_CIS is a cell-based, multiplexed-readout assay that uses HepG2, a human liver cell line, with measurements taken at 24 hours after chemical dosing in a 24-well plate.ATG_E2F_CIS is one of 52 assay component(s) measured or calculated from the ATG_CIS assay. It is designed to make measurements of mRNA induction, a form of inducible reporter, as detected with fluorescence intensity signals by Reverse transcription polymerase chain reaction (RT-PCR) and Capillary electrophoresis technology.Data from the assay component ATG_E2F_CIS was analyzed into 1 assay endpoint. This assay endpoint, ATG_E2F_CIS, was analyzed with bidirectional fitting relative to DMSO as the negative control and baseline of activity. Using a type of inducible reporter, measures of mRNA for gain or loss-of-signal activity can be used to understand the reporter gene at the transcription factor-level as they relate to the gene E2F1. Furthermore, this assay endpoint can be referred to as a primary readout, because this assay has produced multiple assay endpoints where this one serves a reporter gene function. To generalize the intended target to other relatable targets, this assay endpoint is annotated to the dna binding intended target family, where the subfamily is E2F transcription factor.
# Human liver HepG2 cells are transiently transfected with multiple reporter transcription units (MRTUs) in 6-well plates using FuGene 6 reagent (Roche; 3 ml FuGene/1 mg DNA). The MRTU constructs are regulated by a cis-regulating element (promoter). […] A major difference between the CIS and TRANS system is that in CIS activities of endogenous TFs are measured, whereas the TRANS assay evaluates changes in activities of exogenous, chimeric NR-Gal4 proteins. […] At the end of 24 hour incubation, total RNA was isolated using TriZol reagent (Invitrogen). The isolated RNA is then reverse-transcribed using oligo(dT) primer and Mo-MLV reverse transcriptase (Invitrogen) with DNAse I (Ambion) treatment for 30 min. The one-tenth of the produced cDNA was amplified by PCR using Taq DNA polymerase (Invitrogen) and two reporter sequence-specific primers. The PCR products were fluorescently labeled by primer extension with 6-arboxyfluorescein (6-FAM) 5'-labeled reporter sequence-specific primer (2 min at 95 C, 20 s at 68 C and 10 min at 72 C) and these products were digested with 5U of HpaI (New England Biolabs) for 2h at 37 C. The fragments were purified using Qiaquick PCR columns (Qiagen), analyzed on an ABI 3130xL genetic analyzer (Applied Biosystems) with peak positions identified by using a set of X-rhodamine (ROX)-labeled MapMarker1000 molecular weight standards (BioVentures). The raw capillary electrophoresis data was processed using Attagraph software (Attagene).
# Chain of Transcription factor E2F1 (Homo sapiens) (Q01094 whole entry, looked up): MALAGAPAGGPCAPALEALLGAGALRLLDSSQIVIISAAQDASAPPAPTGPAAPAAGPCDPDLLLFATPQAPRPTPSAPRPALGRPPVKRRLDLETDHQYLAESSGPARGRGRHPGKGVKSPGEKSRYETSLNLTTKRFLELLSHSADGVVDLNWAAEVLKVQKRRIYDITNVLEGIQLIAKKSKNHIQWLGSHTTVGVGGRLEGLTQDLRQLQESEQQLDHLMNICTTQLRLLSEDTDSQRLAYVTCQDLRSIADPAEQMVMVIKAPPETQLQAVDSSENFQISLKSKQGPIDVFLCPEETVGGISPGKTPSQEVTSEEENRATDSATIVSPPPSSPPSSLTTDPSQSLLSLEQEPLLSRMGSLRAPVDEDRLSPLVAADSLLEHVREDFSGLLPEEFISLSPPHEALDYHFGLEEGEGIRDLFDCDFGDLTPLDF
Compound,outcome,AC50
CCCCCC(=O)OCC,inactive,
C/C=C/C=C/CCCCCCCO,inactive,
NNS(=O)(=O)c1ccc(Oc2ccc(S(=O)(=O)NN)cc2)cc1,inactive,
O=C(O)CC(C(=O)O)S(=O)(=O)O (stereo not given),inactive,
Nc1ccc(Cl)c(N)c1,inactive,
COc1cc(O)c(C(=O)c2ccccc2)cc1S(=O)(=O)O,inactive,
O=C(O)C(F)(F)C(F)(F)C(F)(F)C(F)(F)C(=O)O,inactive,
O=C(O)CCC(=O)O,inactive,
CCOC(=O)c1ccccc1C,inactive,
CCCCC/C=C\C/C=C\CCCCCCCC(=O)O,inactive,
O=C(OCCc1ccccc1)c1ccccc1,inactive,
CCCCCOC(=O)CCCCC,inactive,
CC(C)(C)C1CCC(=O)CC1,inactive,
O=C(Oc1ccccc1)c1ccccc1O,inactive,
CCC(=O)C1CC(C(C)C)CC=C1C (stereo not given),inactive,
CCCCCCCCCCCCCc1ccccc1,inactive,
CCCCCCCCCCCCc1ccc(O)cc1,inactive,
COc1cc(C)ccc1O,inactive,
C=C(C)C(=O)OCCCCCCCCCCCC,inactive,
CC1CC(=O)CC(C)(C)C1 (stereo not given),inactive,

Compound,outcome,AC50
C=CCCCCCCCCO,inactive,
CC1=CCC(C(C)C)C=C1 (stereo not given),inactive,
CCCCCCCCCCCC(=O)OCC,inactive,
Cc1cccc(C(C)(C)C)c1O,inactive,
C=C1C[C@H]2[C@@H]3C=C(C)C4=CC(=O)CC[C@]4(C)[C@H]3CC[C@]2(C)[C@@]1(OC(C)=O)C(C)=O,inactive,
C[Si](C)(C)N[Si](C)(C)C,inactive,
O=C1c2ccccc2C(=O)c2cc(S(=O)(=O)O)ccc21,inactive,
CCC(C)C(=O)OC (stereo not given),inactive,
O=C1CCCCC1C1CCCCC1 (stereo not given),inactive,
CC=C(C)C(C)=O,inactive,
CCCCCCCCCCCC(=O)N(C)CC(=O)O,inactive,
CCCCCCCCCCCCCC(=O)OC(C)C,inactive,
Nc1ccc(C(=O)OCCCOC(=O)c2ccc(N)cc2)cc1,inactive,
C[N+](C)(C)CCCNS(=O)(=O)C(F)(F)C(F)(F)C(F)(F)C(F)(F)C(F)(F)C(F)(F)C(F)(F)C(F)(F)F,inactive,
CCOC(=O)C1=NN(c2ccc(Cl)cc2Cl)C(C)(C(=O)OCC)C1 (stereo not given),inactive,
CC(C)(CO)COC(=O)C(C)(C)CO,inactive,
CCCCCCCCC(CO)CCCCCC (stereo not given),,189 µM (active)
CC(C)CCCCCOC(=O)CS,inactive,
Cc1ccc2c(c1)CCCN2,inactive,
C=CC(=O)OCCCCCCCCCC,inactive,
